# Data as given in PubChem BioAssay AID2417 (National Center for Advancing Translational Sciences (NCATS), 2010).
# About 4,300 (3.1%) of roughly 140,000 compounds were called active. Inconclusive results (about 21%) are left out. The sample holds actives, similar compounds and a random draw of the others, so the mix is not that of the screen.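 The calls were made as follows: active = readout at or below -70, meaning at least 70% loss of cells showing the perinucleolar compartment, a nuclear body marking cancer cells; inconclusive = readout between -30 and a set limit; inactive = the rest.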
# Assay: High Content Assay for Compounds that inhibit the Assembly of the Perinucleolar Compartment;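 also: plate controls were DMSO wells for no effect and camptothecin positive control wells for full effect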
# Conditions: PC3M PTB-GFP, PNC prevalence imaging, 16 h; at 10 µM; hits give low values
# Summary of the method: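 Read-out is percentage of cells bearing a perinucleolar compartment, from automated 20x imaging of fixed, Hoechst-stained PC3M PTB-GFP cells. Cells were seeded 4 h, then exposed 16 h to compound (23 nl of library stock) in duplicate plates.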
row,SMILES,"activity change (PNC), negative = inhibition"
1,COc1ccc(/C=C/C(=O)Nc2ccc3c(c2)OCCO3)cc1OC,-11.1% (inactive)
2,Cc1ccc(NC(=O)c2sccc2C)cc1[N+](=O)[O-],-105% (active)
3,COc1ccc(-c2c(C(C)=O)c(C)nc3sc4c(=O)n(-c5ccc(C)cc5)nnc4c23)cc1,-106% (active)
4,N#Cc1ccsc1NC(=O)CN1CCCCC1,8.2% (inactive)
5,COc1ccc(Cl)cc1NC(=O)CNc1ccccc1F,-22.5% (inactive)
6,COc1cccc(/C=N/NC(=O)c2cccc([N+](=O)[O-])c2)c1OS(=O)(=O)c1ccc(C)cc1,20.7% (inactive)
7,Cn1nnnc1SCC(=O)Nc1ccccc1C(=O)NC1CC1,-17.1% (inactive)
8,COc1ccc(/C=C/C(=O)NC(=S)NN2CCCCC2c2cccnc2)cc1 (stereo not given),-29.3% (inactive)
9,Cc1noc(C)c1C(=O)N1CCOCC1,0.83% (inactive)
10,COC(=O)C(C)N(C#N)c1nc(C)nc(C)n1 (stereo not given),10.7% (inactive)
11,Cc1cnc(NC(=O)CSc2nnc(-c3ccccc3)n2Cc2ccccc2)s1,-8.74% (inactive)
12,CCCCNc1nc2c(c(=O)n(C)c(=O)n2C)n1Cc1cccc(OC)c1,-17.3% (inactive)
13,Fc1ccc(N2N=C(c3cccs3)CC2c2ccco2)c(F)c1 (stereo not given),17.8% (inactive)
14,N/C(=N\OS(=O)(=O)c1cccc([N+](=O)[O-])c1)c1ccncc1,-108% (active)
15,CCOc1ccc(NC(=O)Nc2cc(C)ccc2OC)cc1,-3.12% (inactive)
16,Cc1cc(Cl)c(S(=O)(=O)N(C)C)cc1OCC(N)=O,-29.4% (inactive)
17,O=C(/C=C/c1ccc(Cl)cc1)N1CCN(c2ccccc2[N+](=O)[O-])CC1,-91.4% (active)
18,Nc1cccc(CCc2nc3ccccc3[nH]2)c1,-19.2% (inactive)
19,COc1ccccc1Oc1ccc(N/C=C2/CCCC2=O)cc1,39.1% (inactive)
20,CC1=C[C@H]2Cc3cc(C)cc(C)c3S(=O)(=O)[C@@H]2C=C1,28.1% (inactive)

row,SMILES,"activity change (PNC), negative = inhibition"
1,COc1ccc(/C(C)=N/NC(=O)CCC(=O)Nc2ccc(Cl)cc2Cl)c(OC)c1,-10.3% (inactive)
2,COc1cc(NC(=O)c2cc([N+](=O)[O-])ccc2Br)ccc1NC(=O)c1ccco1,38.2% (inactive)
3,CC1CCN(S(=O)(=O)c2ccc(S(=O)(=O)NCc3ccco3)cc2)CC1,-100% (active)
4,O=C(CNCCO)NC12CC3CC(CC(C3)C1)C2,20.6% (inactive)
5,CCCCC(=O)Nc1ccc(C(=O)Nc2cc(C(F)(F)F)ccc2Cl)cc1,22.8% (inactive)
6,CCC(C)(C)C1CCC(=NNC(=O)c2ccc(Br)o2)CC1 (stereo not given),-3.73% (inactive)
7,C=CCn1c(SCC(=O)NC23CC4CC(CC(C4)C2)C3)nc(O)cc1=O,-100% (active)
8,CC(C)(C)NC(=O)c1cccc(NC(=O)Cc2ccc(Br)cc2)c1,-14.3% (inactive)
9,CCCC(NC(=O)c1ccco1)c1nc2ccccc2[nH]1 (stereo not given),16.4% (inactive)
10,CN(C)CCNC(=O)Nc1cccc(Cl)c1Cl,17.8% (inactive)
11,O=C(CN1C(=O)/C(=C\c2ccc(C(F)(F)F)cc2)Sc2ccccc21)NCc1ccco1,37.6% (inactive)
12,O=c1c2sccc2nc(SCc2cc(=O)n3ccccc3n2)n1-c1ccc(Br)cc1,0.678% (inactive)
13,CCOC(=O)C1=C(C)NC(=S)NC1c1cccs1 (stereo not given),-93.3% (active)
14,Cc1ccc(CNC(=O)C2CC(c3ccccc3[N+](=O)[O-])=NO2)o1 (stereo not given),-9.83% (inactive)
15,CCCCn1c(O)c(N=NC(=O)Cn2c(C(F)(F)F)nc3ccccc32)c2ccccc21,-20% (inactive)
16,O=C(COc1ccc(Cl)cc1)Nc1ccccc1CO,-92.3% (active)
17,Cc1cc(Cl)ccc1NC(=S)N1CCC(C(N)=O)(N2CCCCC2)CC1,74.5% (inactive)
18,COc1ccc2[nH]c(=O)c(CN(Cc3nnnn3CCc3ccccc3)CC3CCCO3)cc2c1 (stereo not given),-7.29% (inactive)
19,COCCCN(C(=O)Cn1ncc2c(=O)oc3ccc(C)cc3c21)C(C)c1ccncc1 (stereo not given),3.72% (inactive)
20,Cc1csc(=Nc2ccccc2)n1CCO,-25.4% (inactive)

row,SMILES,"activity change (PNC), negative = inhibition"
1,O=[N+]([O-])c1ccc(NCCCO)c(C(F)(F)F)c1,59.3% (inactive)
2,CN(C)c1ccc(/C=N/N(Cc2ccccc2)c2ccccc2)cc1,-6.4% (inactive)
3,CCNc1ccc(C(=O)OCC(=O)N2c3ccccc3NC(=O)C2(C)C)cc1[N+](=O)[O-],-112% (active)
4,N#CCCN1CCN(S(=O)(=O)c2ccc(S(=O)(=O)NC3CC3)cc2)CC1,-11.6% (inactive)
5,COc1cc(NS(=O)(=O)c2ccc(N=Cc3c(C)[nH]n(-c4ccccc4)c3=O)cc2)nc(OC)n1,-26.4% (inactive)
6,COc1ccc(CCNC(=O)c2ccco2)cc1,24.7% (inactive)
7,Cc1ccc(-c2nc(CS(=O)CC(=O)NC3CCCC3)c(C)o2)cc1 (stereo not given),-106% (active)
8,COC(=O)[C@@H]1CC[C@H](C)[C@@H](c2ccc(C)cc2)N1C(=O)c1ccc(/C=N/O[C@H](C)c2cn([C@@H]3COC[C@H]3O)nn2)cc1,39.9% (inactive)
9,COc1ccc(-c2cc(C(F)(F)F)n3nc(C(=O)N4CCOCC4)c(Cl)c3n2)cc1,-106% (active)
10,Cc1nc(SCc2ccc(F)cc2)c([N+](=O)[O-])[nH]1,17.5% (inactive)
11,NC(=O)c1sc2nc3c(c(-c4ccccc4)c2c1N)CCC3,-100% (active)
12,COc1ccc(-n2c(C)cc(C(=O)COC(=O)c3cc(OC)c(OC)cc3NC(=O)c3cccs3)c2C)cc1,173% (inactive)
13,CCCCc1cc(=O)oc2cc(C)cc(OCc3nn[nH]n3)c12,9.68% (inactive)
14,CC1CCc2sc(C(=O)N/N=C/C3CCCCC3)cc2C1 (stereo not given),-24% (inactive)
15,Cc1nn(Cc2ccccc2)c(C)c1C(=O)NCCN1C(=O)S/C(=C\c2ccc(F)cc2)C1=O,37% (inactive)
16,CCOc1ccc(-c2n[nH]c(=S)n2/N=C/c2cc3c(cc2[N+](=O)[O-])OCO3)cc1,25.2% (inactive)
17,CCc1nc(N2CCN(c3nc(C)cc(C)n3)CC2)c2oc3ccccc3c2n1,-21.5% (inactive)
18,O=C(CNCc1ccc(F)cc1)Nc1ccccc1-c1ccccc1,23.9% (inactive)
19,O=C(Nc1nncs1)c1cccc(S(=O)(=O)N2CCCCC2)c1,-22% (inactive)
20,COc1ccc(Nc2ncc(C(=O)N3CCN(c4ccccc4OC)CC3)c3ccccc23)cc1,37.3% (inactive)
